Compound activity: PubChem, National Center for Advancing Translational Sciences (NCATS)
Rows were chosen to be rich in hits. Some 10% of all compounds tested hit in one or more screens of this group.
L3MBTL1 inh: L3MBTL1 (human) inhibition; AID 485360; Q9Y468; AlphaScreen L3MBTL1–H3K9me1 peptide binding; 230,000 compounds, 0.66% hits; Potency, µM (highest dose often 57.1 µM), for the others: at the highest dose activity, negative = inhibition, usual class: inhibitors; note: % is set by controls: 0 for no effect and ±100 for the full control effect; nearly all actives have a fitted effect of over 60% in size
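Read-out is AlphaScreen signal from streptavidin donor and nickel chelate acceptor beads (10 ug/mL final each) bridging L3MBTL1 (50 nM) and biotinylated K9-monomethylated H3(1-15) peptide (75 nM), after 30 min compound exposure at room temperature.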
G9a block: blocks human histone lysine methyltransferase G9a | G9a H3K9 monomethylation, AlphaScreen, 2 h | Potency, µM (titrated, usually from 102 µM), inactives show top-dose activity, negative = inhibition, hits mostly inhibitors | 350,000 compounds, 8.8% hits | Q96KQ7; note: % is set by controls: 0 for no effect and ±100 for the full control effect; nearly all actives have a fitted effect of over 75% in size
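Compounds were preincubated with 20 nM G9a for 15 min, after which biotinylated H3K9 peptide (500 nM) and SAM (20 uM) started a 2 h room-temperature reaction. Monomethylated product was quantified by antibody-based AlphaScreen chemiluminescence.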
GLS inh: blocks human kidney-isoform glutaminase activity; O94925; 410,000 compounds, 0.21% hits; AID 624170; Potency, µM (doses to about 45.5 µM), for inactives: top-dose activity change, negative = inhibition, actives largely listed as inhibitors; GLS enzymatic activity, qHTS titration; note: % is set by controls: 0 for no effect and ±100 for the full control effect
Target sequence (O94925 whole entry, looked up, canonical isoform): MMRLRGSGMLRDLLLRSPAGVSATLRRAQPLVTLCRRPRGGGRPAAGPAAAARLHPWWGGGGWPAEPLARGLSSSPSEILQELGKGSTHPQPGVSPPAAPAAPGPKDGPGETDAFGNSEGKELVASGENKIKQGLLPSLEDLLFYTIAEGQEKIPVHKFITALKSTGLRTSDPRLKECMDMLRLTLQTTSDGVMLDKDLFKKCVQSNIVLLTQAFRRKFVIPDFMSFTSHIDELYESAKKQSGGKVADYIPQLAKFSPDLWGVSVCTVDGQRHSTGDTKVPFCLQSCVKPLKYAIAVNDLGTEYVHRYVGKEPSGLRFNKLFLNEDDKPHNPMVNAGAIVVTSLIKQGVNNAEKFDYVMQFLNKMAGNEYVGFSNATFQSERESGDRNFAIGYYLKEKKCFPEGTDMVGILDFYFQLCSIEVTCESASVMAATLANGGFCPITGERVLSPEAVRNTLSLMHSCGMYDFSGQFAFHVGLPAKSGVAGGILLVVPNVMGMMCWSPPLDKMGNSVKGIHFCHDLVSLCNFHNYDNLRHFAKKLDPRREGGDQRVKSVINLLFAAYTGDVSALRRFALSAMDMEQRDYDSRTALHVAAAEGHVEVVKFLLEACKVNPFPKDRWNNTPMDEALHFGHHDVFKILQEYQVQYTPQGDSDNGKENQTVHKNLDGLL
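hKGA in 45 mM KH2PO4 pH 8.2, 0.02% Tween-20 with pin-transferred compounds; 1 mM L-glutamine (stock) plus glutamate oxidase/HRP/Amplex Red coupling added. Fluorescence read initially and after 30 min at RT.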
JMJD2A Tudor: JMJD2A Tudor domain (human) inhibition. O75164. AlphaScreen JMJD2A-Tudor / H3K4me3 peptide binding. Potency, µM (top dose mostly 114 µM), without a hit: at the top dose activity change, negative = inhibition, most hits filed as inhibitors. 390,000 compounds, 4.4% hits; note: % is set by controls: 0 for no effect and ±100 for the full control effect; nearly all actives have a fitted effect of over 50% in size
HP1b chromo inh: blocks HP1-beta chromodomain binding to methylated histone tails; P83916; AlphaScreen HP1-beta / biotin-H3K9me3 peptide binding; Potency, µM (top dose mostly 114 µM), inactives show at the top dose activity change, negative = inhibition, usual class: inhibitors; 390,000 compounds, 0.56% hits; AID 540317; note: nearly all actives have a fitted effect of over 70% in size
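HP1-beta protein (50 nM final) preincubated 30 min at room temperature with biotinylated H3(1-18)K9me3 peptide (50 nM) in PBS pH 7.4, 0.01% Tween-20, then compound added for 30 min. AlphaScreen streptavidin donor/nickel chelate acceptor beads (10 ug/mL final), 30 min dark, luminescence read.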
BAZ2B block: blocks human BAZ2B; Q9UIF8; AlphaScreen BAZ2B-H3K14Ac peptide displacement; Potency, µM (highest dose often 114 µM), without a hit: top-dose activity change, negative = inhibition, usual class: inhibitors; 360,000 compounds, 4.4% hits; note: % is set by controls: 0 for no effect and ±100 for the full control effect; nearly all actives have a fitted effect of over 60% in size
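Compounds, titrated to a top concentration of 110 uM, were incubated 30 min at room temperature with preformed BAZ2B/acetyl-K14 H3 peptide complex (50 nM each). Proximity signal was measured by AlphaScreen after 20 min with beads.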
* marks the source's active call; other numbers are inactive results; [ ] = dose if it differs, or a comment. Calls come from the whole dose curve; as a rule, active = well fitted curve in the direction sought with a large enough effect; inconclusive = small, poorly fitted or top-dose-only effect, or another doubt; inactive = no such curve, though single readings can be large; an effect the other way counts as inactive or inconclusive. Potency is the fitted concentration of half-maximal effect.

How did CCc1ccccc1NC(=O)c1noc2c1CC(C(C)(C)C)CC2 (stereo unspecified) do in these assays?
G9a block: 33%[59 µM]; GLS inh: -2%; JMJD2A Tudor: 38%; HP1b chromo inh: 90%; BAZ2B block: 40%

What do the screens show for `Cc1ccc2onc(CNC(=O)N3CCN(c4cccc(C)c4C)CC3)c2c1`?
G9a block: -32%[59 µM]; GLS inh: 13%; JMJD2A Tudor: -21%; HP1b chromo inh: 19%; BAZ2B block: -15%

Results for COc1cc2c(cc1OC)C(C)N(C(=O)c1cc3n(n1)C(C(F)(F)F)CC(c1ccco1)N3)CC2 (stereo unspecified) ?
L3MBTL1 inh: -4%; G9a block: 18µM*; GLS inh: -1%; JMJD2A Tudor: inconclusive; HP1b chromo inh: -14%; BAZ2B block: inconclusive

What do the screens show for `COc1ccc(-c2cnc(SCC(=O)Nc3nc(C(C)(C)C)cs3)n2Cc2ccco2)cc1`?
L3MBTL1 inh: -4%[11.4 µM]; G9a block: inconclusive; GLS inh: 3%; JMJD2A Tudor: inconclusive; HP1b chromo inh: inconclusive; BAZ2B block: inconclusive

Results for Cc1cccc(NC(=O)CCS(=O)(=O)c2ccc3c(c2)n(C)c(=O)c(=O)n3C)c1C ?
G9a block: 45%[59 µM]; GLS inh: 2%; JMJD2A Tudor: 9%; HP1b chromo inh: 42%; BAZ2B block: 33%

How did COCCCNCCOc1ccc(C(C)(C)c2ccccc2)cc1 do in these assays?
L3MBTL1 inh: 9%; G9a block: 20µM*; GLS inh: -9%; JMJD2A Tudor: 18µM*; HP1b chromo inh: 9%; BAZ2B block: inconclusive

Results for CCC1CCCCN1C(=O)CCS(=O)(=O)c1cc2c(cc1C)NC(=O)CO2 (stereo unspecified) ?
G9a block: 8.9µM*; GLS inh: 0%; JMJD2A Tudor: inconclusive; HP1b chromo inh: inconclusive; BAZ2B block: inconclusive

Results for CCOC(=O)C1=C[C@@]2(CC)CCCN3CCc4c(n1c1ccccc41)C32 (stereo partly specified) ?
G9a block: -28%[2.33 µM]

How did COc1ccccc1CNC(=O)C(=O)NCC(c1cccs1)S(=O)(=O)c1ccc(F)cc1 (stereo unspecified) do in these assays?
G9a block: 5%[59 µM]; GLS inh: 2%; JMJD2A Tudor: -12%; HP1b chromo inh: 29%; BAZ2B block: 1%

Results for Cc1nn(C(C)c2n[nH]c(=S)n2-c2ccc(F)cc2)c(C)c1[N+](=O)[O-] (stereo unspecified) ?
L3MBTL1 inh: 22%[11.4 µM]; G9a block: 4.5µM*; GLS inh: -16%; JMJD2A Tudor: 25µM*; HP1b chromo inh: 18%; BAZ2B block: 0%

Results for COc1ccc(S(=O)(=O)N2CCOCC2)cc1NC(=O)Cc1ccccc1Cl ?
L3MBTL1 inh: 3%; G9a block: 15%[59 µM]; GLS inh: -1%; JMJD2A Tudor: 11%; HP1b chromo inh: 35%; BAZ2B block: 2%

Results for Cc1c(-n2c(-c3ccccc3Cl)n[nH]c2=S)c(=O)n(-c2ccccc2)n1C ?
L3MBTL1 inh: -14%; G9a block: 45µM*; GLS inh: -3%; JMJD2A Tudor: inconclusive; HP1b chromo inh: 50%; BAZ2B block: inconclusive

Results for Cc1sc2ncnc(N3CCN(Cc4ccccc4)CC3)c2c1-c1ccccc1 ?
G9a block: -18%; GLS inh: -2%; JMJD2A Tudor: inconclusive; HP1b chromo inh: inconclusive; BAZ2B block: 32µM*

What do the screens show for `CNC(=O)C1CCC(Cn2c(=O)c3sccc3n(CC(=O)N3CCCC(C)C3)c2=O)CC1` (stereo unspecified)?
G9a block: 14%[59 µM]; GLS inh: 1%; JMJD2A Tudor: -9%; HP1b chromo inh: 24%; BAZ2B block: -11%

Results for CCOc1ccc(NC(=O)CN2C(=O)C(c3ccccc3)=NC23CCC(C)CC3)cc1 (stereo unspecified) ?
G9a block: -7%[59 µM]; GLS inh: -7%; JMJD2A Tudor: 7%; HP1b chromo inh: 25%; BAZ2B block: -14%
